Screening data (PubChem)
D1 agonist – Allosteric Agonists of the Human D1 Dopamine Receptor: qHTS. HEK293 T-REx D1 cells, calcium flux, agonist mode. activation, % at 2 µM. 1% of 360,000 active
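Inducible HEK293 T-REx D1 cells, force-coupled to calcium signalling, were plated at 4000 cells/well with tetracycline and held overnight at 30 C. After no-wash calcium dye loading, compound-evoked calcium rise over 180 s flagged agonists.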
TRHR agonist – qHTS for Small Molecule Agonists and Allosteric Enhancers of Human TRH Receptor: Primary Screen for Agonists | activation, % at 2 µM | Thyrotropin-releasing hormone receptor (Homo sapiens), P34981 | 0.18% of 360,000 active | TRHR cells, calcium flux fluo-8, FDSS agonist mode
Target sequence (P34981 whole entry, looked up): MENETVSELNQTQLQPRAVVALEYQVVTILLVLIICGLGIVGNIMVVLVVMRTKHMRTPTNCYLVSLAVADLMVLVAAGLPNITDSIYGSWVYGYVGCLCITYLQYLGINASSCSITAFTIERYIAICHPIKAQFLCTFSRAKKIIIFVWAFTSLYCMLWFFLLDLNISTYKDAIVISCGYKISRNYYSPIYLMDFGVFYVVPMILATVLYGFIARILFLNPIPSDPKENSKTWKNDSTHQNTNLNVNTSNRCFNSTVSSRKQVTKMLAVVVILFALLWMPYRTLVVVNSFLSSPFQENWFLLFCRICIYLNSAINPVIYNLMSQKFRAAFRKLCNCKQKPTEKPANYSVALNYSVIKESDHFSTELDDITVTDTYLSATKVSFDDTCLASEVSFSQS
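In this calcium-flux screen, cells bearing human TRHR are dye-loaded with fluo-8, baselined for 10 cycles, then exposed to library compounds; positive kinetic calcium responses during the agonist phase mark hits, with TRH as control.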
TRHR enhancer – qHTS for Small Molecule Agonists and Allosteric Enhancers of Human TRH Receptor: Primary Screen for Enhancers; Thyrotropin-releasing hormone receptor (Homo sapiens), P34981; TRHR cells, fluo-8 calcium fluorescence, EC20 TRH enhancement; enhancement, % at 2 µM; 0.66% of 360,000 active; AID 493056, 2011; in the data active = enhancement above about 30%
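Enhancer read-out: after compound pinning and an initial kinetic agonist-mode read, an EC20 of TRH (10 nM final) was injected and fluo-8 calcium signal (Ex 480/Em 530) followed at 1 s/cycle for 100 cycles in TRHR-expressing cells.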
D1 potentiator – Potentiators of Human D1 Dopamine Receptor: qHTS; D(1A) dopamine receptor (Homo sapiens), P21728; HEK293 TREx D1 cells, calcium flux, dopamine EC20 potentiation; potentiation, % at 10 µM; 0.036% of 360,000 active; AID 504651, 2011; in the data active = potentiation above about 30%
D1 antagonist – Antagonist of Human D 1 Dopamine Receptor: qHTS. 3.2% of 360,000 active. D(1A) dopamine receptor (Homo sapiens), P21728. activity change, negative = inhibition, % at 10 µM. AID 504652, 2011. HEK293 TREx D1 cells, calcium flux, dopamine EC80; hits give low values; in the data active = activity change below about -30%
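Kinetic fluorescence of a calcium dye serves as the read-out. D1-expressing Hek293 Trex cells, induced overnight at 30 C, are exposed to compound for 180 s before an EC80 dopamine addition, then read 180 s further.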
A number is an active result; i = inactive. Rows were chosen to be rich in hits. Some 4.7% of all compounds tested hit in one or more screens of this group. Rule as the data show it, unless noted: active = activation above about 30%; inactive = the rest.

SMILES	D1 agonist	TRHR agonist	TRHR enhancer	D1 potentiator	D1 antagonist
CCOC(=O)c1cccc(NS(=O)(=O)c2c(C)nc3sc(C)cn3c2=O)c1	i	i	i	i	i
Cc1nnc(SCC(=O)c2c(N)n(Cc3ccccc3)c(=O)n(C)c2=O)n1C	i	i	i	i	i
Cc1cc(C)cc(-n2c(SCC(=O)N3CCCCCC3)nc3c([nH]c4ccccc43)c2=O)c1	i	i	i	i	i
Cc1ccc(Nc2nc(NCCO)c3ccccc3n2)cc1C	i	i	i	i	-38
COc1cc(NC(=O)NCCN2CCN(c3ccc(Cl)cc3)CC2)ccc1C	63.9	i	i	i	i
CCc1ccc(NC(=O)Cn2cc(S(=O)(=O)c3ccc(F)cc3)c(=O)c3cc(OC)ccc32)cc1	i	i	i	i	i
O=C(CN1CCN(c2ccccc2F)CC1)N1CCc2ccccc21	i	i	i	i	i
Cc1ccc(C2=NS(=O)(=O)N(C)C(C(=O)NCc3ccccc3)=C2)cc1	i	i	i	i	-47
O=C(NCc1cccnc1)Nc1ccc(Cl)cc1Cl	i	i	i	i	i
COc1cccc(=O)c2c(C)n(CC(=O)c3ccccc3)c(C)c12	i	i	i	i	-32.8
CC(C)NC(=O)Nc1cccc(Cl)c1	i	i	i	i	-40
O=C1C2C(C(=O)N1/N=C/c1cc([N+](=O)[O-])c(O)cc1O)C1C=CC2C12CC2 (stereo not given)	i	i	i	i	i
COc1ccc(OC)c(NC(=O)COC(=O)/C=C/c2ccc(Cl)cc2)c1	i	i	i	i	-32.5
Cc1ccc(C(=O)N2CCN3C(=O)c4ccccc4C23c2ccccc2)cc1 (stereo not given)	i	i	i	i	-38
CCOC(=O)c1nn2c(C(F)(F)F)cc(-c3ccc(OC)cc3)nc2c1Br	35	i	i	i	i
CN=c1scc(-c2ccccc2F)n1/N=C/c1ccc(O)c(O)c1O	i	i	i	i	-41
Cn1cnc([N+](=O)[O-])c1Oc1ccccc1	i	i	i	i	i
Cc1nn(CCCC(=O)Nc2ccccc2C(F)(F)F)c(=O)c2c1sc1ccccc12	i	i	i	i	i
O=[N+]([O-])c1ccccc1OCC(O)CN1CCN(CC(O)COc2ccccc2[N+](=O)[O-])CC1 (stereo not given)	i	i	i	i	-46
Cc1csc(NC(=O)CSc2ncnc3c2cnn3-c2ccccc2Cl)n1	i	i	i	i	-31
Cc1ccc(-n2c(=O)c3c(c4cc(C)ccc4n3C)n(Cc3ccc(F)cc3)c2=O)cc1	i	i	i	i	i
O=C(Nc1cccc(-n2cnnn2)c1)c1cc(Cl)ccc1Cl	i	i	i	i	-44.1
COc1ccc(OCc2cc(C(=O)N3CCC(c4ccccc4)CC3)no2)c(Cl)c1	35	i	i	i	i
Cc1csc2nc(COc3ccc(NC(=O)c4ccccc4F)cc3)cc(=O)n12	i	i	i	i	i
Cn1c(=N)n(CC(=O)c2ccc(Br)s2)c2ccccc21	i	i	i	i	i
SMILES	D1 agonist	TRHR agonist	TRHR enhancer	D1 potentiator	D1 antagonist
Cc1cc(C)cc(OCC(=O)N2N=C(C(F)(F)F)CC2(O)C(C)(C)C)c1 (stereo not given)	34.2	i	i	i	i
O=C(CN1C2CCCC1CC(NC(=O)c1ccccc1)C2)Nc1ccccc1 (stereo not given)	i	i	39.7	i	-53.3
Cc1onc(-c2c(Cl)cccc2Cl)c1C(=O)N1CCCc2ccccc21	139.0	i	i	i	i
S=C(NCc1ccco1)N1CCN(c2nc(-c3ccccc3)cs2)CC1	i	i	30	i	i
Cc1ccc2nc(-c3ccc(NC(=O)COC(=O)c4ccco4)cc3)sc2c1	i	i	i	i	i
CCN(c1ccccc1)S(=O)(=O)c1ccc(OC)c(NC(=O)CNCCc2ccccc2)c1	i	i	i	i	-33.4
O=C(COc1ccccc1)Nc1c(C(=O)N2CCN(c3ccc(F)cc3)CC2)oc2ccccc12	i	i	i	i	-30.7
CCOC(=O)C1CCCN(S(=O)(=O)Cc2ccccc2Cl)C1 (stereo not given)	i	i	i	i	-31
O=C(Nc1ccc2oc(-c3cccnc3)nc2c1)c1ccccc1F	i	i	i	i	i
CC(C)CC(=O)NC(Nc1ccccc1F)C(Cl)(Cl)Cl (stereo not given)	i	i	i	i	i
Cc1c(OC(C)C(=O)NCc2ccccn2)ccc2c3c(c(=O)oc12)CCCC3 (stereo not given)	i	i	i	i	-37
Cc1ccc(NC(=O)Nc2ccc3snnc3c2)cc1C	i	i	i	i	i
CCOc1ccccc1C1CC(=O)NC(C)=C1C(=O)OCc1ccc(C)cc1 (stereo not given)	i	i	i	i	i
CCc1c(O)nc(SCC(=O)Nc2nc3ccccc3s2)n(C2CCCCC2)c1=O	i	i	i	i	i
CN1CCN(c2ccc(NC(=O)c3ccc(-c4ccccc4F)o3)cc2)CC1	i	i	i	i	-96
COc1ccccc1C(=O)n1nc(-c2ccco2)nc1N	i	i	i	i	-82.0
CCNC(=O)C1CC(=O)N(c2ccc(OCC)cc2)C1 (stereo not given)	i	i	i	i	i
CCn1cnc2scc(-c3ccc(OC)cc3)c2c1=O	i	i	i	i	i
Cc1ccc(O)c(CNc2cnc3ccccc3c2)c1	i	i	i	i	-31
COc1ccc(/C=C2\SC(c3ccc(C)cc3)=NC2=O)cc1OC	53	i	i	i	i
COc1ccc(CNc2ncc(-c3ccc(F)cc3)n2C)c2ccccc12	i	i	i	i	-36.4
